Assay results reported in PubChem BioAssay (Tox21).
Inconclusive results are not listed. A call without a number means that no potency is given here. Activity calls are given as the source filed them. The call rests on the fitted dose curve; in most records, active means well fitted inhibition curve with a large enough effect in the repeat runs; inconclusive means weak or mixed curves; inactive means no such curve, though single readings can be large or run the other way.

What follows are compounds tested against Estrogen receptor (Homo sapiens) (UniProt P03372) (assay: qHTS assay to identify small molecule antagonists of the estrogen receptor alpha (ER-alpha) signaling pathway using the BG1 cell line in the presence of 0.1 nM 17-beta-estradiol (AID 1259244; further: nearly all actives have a fitted effect of over 50% in size)). Details: VM7Luc4E2 (BG1) ERE-luciferase, antagonist mode, 0.1 nM E2, 22 h; series mostly up to 92.4 µM.
Description: National Center for Advancing Translational Sciences [NCATS]
NIH Chemical Genomics Center [NCGC]
U.S. Environmental Protection Agency [EPA]
National Institutes of Environmental Health Sciences [NIEHS]
National Toxicology Program [NTP]
U.S. Food and Drug Administration [FDA]
Estrogen receptor (ER), a member of the nuclear hormone receptor plays an important role in development, metabolic homeostasis and reproduction. Two subtypes of ER, ER-alpha and ER-beta, have similar expression patterns with some uniqueness in both types. Endocrine disrupting chemicals (EDCs) and their interactions with steroid hormone receptors like ER causes disruption of normal endocrine function. Therefore, it is important to understand the effect of environmental chemicals in ER signaling pathway. For identifying ER antagonists, VM7Luc4E2 cell line was used to screen against Tox21 compound libraries.
VM7Luc4E2 cell line (provided by Denison MS, University of California) endogenously express full-length ER-alpha and is stably transfected with a plasmid containing four estrogen responsive elements (ERE) upstream of a luciferase reporter gene. The current screening for identification of ER-alpha inhibitors against Tox21 compound libraries used lower concentration (0.1 nM) of 17beta-Estradiol as a stimulator.
Tox21 Assay Protocol Summary:
VM7Luc4E2 cells were cultured in phenol red free assay medium containing 10% charcoal stripped FBS for 5 days prior to the assay. The cells were dispensed at 4,000 cells/well in 4 uL of assay medium into white wall/solid-bottom 1536-well plates (Corning Life Sciences, Corning, NY) using a Multidrop Combi (ThermoFisher Scientific, Waltham, MA) dispenser. After the assay plates were incubated at 37C and 5% CO2 for 24 hr, 23 nL of compounds dissolved in DMSO, positive controls or DMSO only was transferred to the assay plates by a Pintool station (Kalypsys, San Diego, CA). The transfer of compounds was followed by the addition of 1 uL of 0.1 nM (final concentration) agonist (17beta-Estradiol)/assay medium using a Flying Reagent Dispenser (FRD, Aurora Discovery, San Diego, CA). The plates were incubated at 37C and 5% CO2 for 22 hr. For luciferase reporter gene assay, 4 uL of ONE-Glo reagent (Promega Corporation, Madison, WI) was added to each well using the FRD and after 30 min incubation at room temperature luminescence intensity was measured using ViewLux plate reader (PerkinElmer, Shelton, CT).
Potency means the concentration at half of the fitted maximal effect.

Estrogen receptor (Homo sapiens), sequence (P03372 whole entry, looked up): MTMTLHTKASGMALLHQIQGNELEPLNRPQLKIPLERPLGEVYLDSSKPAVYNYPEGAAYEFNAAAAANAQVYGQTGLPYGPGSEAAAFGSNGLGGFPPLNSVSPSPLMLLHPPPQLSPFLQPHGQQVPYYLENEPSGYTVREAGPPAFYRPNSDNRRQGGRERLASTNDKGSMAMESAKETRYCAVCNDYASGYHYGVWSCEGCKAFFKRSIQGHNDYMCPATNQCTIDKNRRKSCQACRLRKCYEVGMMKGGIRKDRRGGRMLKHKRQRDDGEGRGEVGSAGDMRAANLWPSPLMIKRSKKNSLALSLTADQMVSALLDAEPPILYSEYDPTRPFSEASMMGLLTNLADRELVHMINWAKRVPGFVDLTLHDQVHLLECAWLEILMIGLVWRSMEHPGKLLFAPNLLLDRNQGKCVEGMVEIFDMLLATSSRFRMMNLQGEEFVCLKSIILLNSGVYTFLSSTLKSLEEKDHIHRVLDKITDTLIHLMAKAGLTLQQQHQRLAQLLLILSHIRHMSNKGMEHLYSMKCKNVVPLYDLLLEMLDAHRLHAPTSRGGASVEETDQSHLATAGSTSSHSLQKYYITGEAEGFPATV

For `c1ccc(Nc2ccc(Nc3ccccc3)cc2)cc1`, which Potency is on record?
The Potency was “inactive”.

With `O=[N+]([O-])c1ccc(CCl)cc1` as the compound, how does the Potency read?
Its Potency is “inactive”.

With `Nc1ccccc1-c1ccccc1` as the compound, how does the Potency read?
The Potency was “inactive”.

Which Potency does the source give for `CCCCC(CC)COC(=O)c1ccccc1C(=O)OCC(CC)CCCC` (stereo not given) here?
The Potency was “inactive”.

`Cc1c([N+](=O)[O-])c(C)c([N+](=O)[O-])c(C(C)(C)C)c1[N+](=O)[O-]` was tested. Which Potency did it give?
The Potency was “inactive”.

With `CN1CCc2cc(Cl)c(O)cc2[C@H]2c3ccccc3CC[C@@H]21` as the compound, how does the Potency read?
Its Potency is “inactive”.

With `CC(C)=CCN1CC[C@@]2(C)c3cc(O)ccc3C[C@@H]1[C@@H]2C` as the compound, how does the Potency read?
The Potency was “inactive”.

For `CO/N=C(/C1=NOCCO1)c1ccccc1Oc1ncnc(Oc2ccccc2Cl)c1F`, which Potency is on record?
Its Potency is 4.85 µM (active).

How did the Potency turn out when `N#Cc1c[nH]cc1-c1cccc2c1OC(F)(F)O2` was run?
Its Potency is 24.3 µM (active).

For `Nc1nc(N)nc(Cl)n1`, which Potency is on record?
Its Potency is “inactive”.

`CC(C)[C@@H](Nc1ccc(C(F)(F)F)cc1Cl)C(=O)OC(C#N)c1cccc(Oc2ccccc2)c1` (stereo not given in full) was tested. Which Potency did it give?
The Potency was “inactive”.

How did the Potency turn out when `CC(O)C(=O)[O][Hg][c]1ccccc1` (stereo not given) was run?
The Potency was 8.63 µM (active).

With `O=S1OCC2C(CO1)C1(Cl)C(Cl)=C(Cl)C2(Cl)C1(Cl)Cl` (stereo not given) as the compound, how does the Potency read?
The Potency was “inactive”.

For `O=C(Cl)c1ccccc1F`, which Potency is on record?
The Potency was “inactive”.

With `[O]=[Cr][O][Cr]=[O]` as the compound, how does the Potency read?
The Potency was “inactive”.

How did the Potency turn out when `O=C(CCCCl)c1ccc(F)cc1` was run?
Its Potency is “inactive”.

`ClC(Cl)C(Cl)(Cl)Cl` was tested. Which Potency did it give?
The Potency was “inactive”.

With `O=S(=O)(O)F` as the compound, how does the Potency read?
Its Potency is “inactive”.

How did the Potency turn out when `CN1C2CCC(C)(C)C1CC(OC(=O)C(O)(c1cccs1)c1cccs1)C2` (stereo not given) was run?
The Potency was “inactive”.

How did the Potency turn out when `CCCCN(CCCC)C(=S)[S-].CCCCN(CCCC)C(=S)[S-].[Ni+2]` was run?
The Potency was “inactive”.

`COP(=S)(OC)Oc1nc(Cl)c(Cl)cc1Cl` was tested. Which Potency did it give?
Its Potency is “inactive”.

`N#Cc1c2ccccc2cc2ccccc12` was tested. Which Potency did it give?
The Potency was “inactive”.

`S=C=NCCc1ccccc1` was tested. Which Potency did it give?
The Potency was “inactive”.

Which Potency does the source give for `O=NN(CCO)CCO` here?
The Potency was “inactive”.

How did the Potency turn out when `C=Cc1cccc(CCl)c1` was run?
Its Potency is “inactive”.

Which Potency does the source give for `O=[N+]([O-])c1ccc(Cl)c(Cl)c1Cl` here?
Its Potency is “inactive”.

For `c1ccc2nc(N3CCNCC3)ccc2c1`, which Potency is on record?
The Potency was “inactive”.

Which Potency does the source give for `ClC1=C(Cl)[C@]2(Cl)[C@H]3[C@H]([C@@H]4C=C[C@H]3C4)[C@@]1(Cl)C2(Cl)Cl` here?
Its Potency is “inactive”.

For `Brc1cccc(-c2ccccc2)c1`, which Potency is on record?
Its Potency is “inactive”.

For `CSC(C)(C)/C=N/O`, which Potency is on record?
The Potency was “inactive”.

Which Potency does the source give for `c1csc(-c2ccc(-c3cccs3)s2)c1` here?
The Potency was “inactive”.

Which Potency does the source give for `COc1cnc(OC)n2nc(NS(=O)(=O)c3c(OCC(F)F)cccc3C(F)(F)F)nc12` here?
Its Potency is “inactive”.

With `COC(=O)/C=C(\C)OP(=O)(OC)OC` as the compound, how does the Potency read?
Its Potency is “inactive”.

How did the Potency turn out when `CCC1(CC)C(=O)N=C(O)NC1=O` was run?
Its Potency is “inactive”.

With `Oc1cccc(Cl)c1Cl` as the compound, how does the Potency read?
Its Potency is “inactive”.

`CNC(=O)Oc1cc(C)cc(C(C)C)c1` was tested. Which Potency did it give?
Its Potency is “inactive”.

How did the Potency turn out when `Cc1cc(C2CC2)nc(Nc2ccccc2)n1` was run?
Its Potency is “inactive”.

For `ClSC(Cl)(Cl)Cl`, which Potency is on record?
Its Potency is “inactive”.

With `O=c1c2ccccc2c(=O)c2c1cc(Cl)c1[nH]c3c([nH]c12)c(Cl)cc1c(=O)c2ccccc2c(=O)c13` as the compound, how does the Potency read?
Its Potency is “inactive”.

`Oc1cc(Cl)c(Cl)c(Cl)c1Cl` was tested. Which Potency did it give?
Its Potency is 29.9 µM (active).
